In PubChem BioAssay (NCI) one finds growth data, which are given here for nine molecules.

Several values for one entry are separate records, joined by “and”; a condition that tells them apart may be missing. Equal entries are not always repeated. Compounds without any hit were thinned out: in the full panel of roughly 83,000, 20% have a hit.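 Cells were grown in 96-well plates and exposed to the test compound at a single concentration for 48 hours; results are reported as percent growth, with values below 10 considered active.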 Activity calls are given as the source filed them.

Common to all, as to assay: NCI-60 one-dose screen, 48 h (100 = growth as untreated, 0 = no growth, -100 = all killed)
Common to all, as to settings: 10 µM unless noted

Assay [1] relates to HCT-15 colon.
Assay [2] concerns HT29 colon.
Assay [3] deals with SNB-75 CNS.
Assay [4] has as its system SNB-19 CNS.
The test system of assay [5] is U251 CNS.
Assay [6] relates to PC-3 prostate.
Assay [7] concerns SK-MEL-5 melanoma.
The test system of assay [8] is UACC-62 melanoma.
Assay [9] relates to LOX IMVI melanoma.
Assay [10] has as its system SK-MEL-28 melanoma.
In assay [11] the test system is SK-MEL-2 melanoma.
Assay [12] deals with EKVX NSCLC.
For assay [13], the system named is SN12C renal.
Assay [14] relates to UO-31 renal.
Assay [15] concerns TK-10 renal.
Assay [16] has as its system ACHN renal.
Assay [17] concerns CAKI-1 renal.
Assay [18] deals with A498 renal.
Assay [19] deals with CCRF-CEM leukemia.
For assay [20], the system named is MOLT-4 leukemia.

On to `COc1ccc(S(=O)(=O)c2ccc(F)cc2)cc1`, for which the growth in assay [1] is 95.6% (inactive); in [2], 106% (inactive); in assay [3], 101% (inactive); in [4], 93.1% (inactive); in [5], 101% (inactive); in assay [6], 94.1% (inactive). Besides, the growth in [7] was 106% (inactive); in assay [8] it was 93.9% (inactive); in assay [9] it was 81.5% (inactive); in [10], 104% (inactive); in assay [11], 99% (inactive); in [12] it was 122% (inactive). Further, the growth in assay [13] was 97.8% (inactive); in assay [14] it was 83.8% (inactive); in assay [15] it was 95.4% (inactive); in assay [16], 103% (inactive); in [17], 108% (inactive); in assay [18], 108% (inactive). In addition, the values for the growth in [19] and in assay [20] were 84.6% (inactive) and 92.3% (inactive), respectively.
As to `COc1ccc(CCN=Cc2ccc(Cl)cc2)cc1OC`, the growth in [1] was 106% (inactive); in [2], 107% (inactive); in assay [3], 127% (inactive); in assay [4], 101% (inactive); in [5] it was 105% (inactive); in assay [6] it was 116% (inactive). Also, the growth was 107% (inactive) in [7]; 107% (inactive) in [8]; 95.8% (inactive) in assay [9]; 121% (inactive) in [10]; 98.4% (inactive) in assay [11]; 111% (inactive) in assay [12]. Besides, the growth is 99.5% (inactive) in [13]; 83.7% (inactive) in assay [14]; 107% (inactive) in assay [15]; 106% (inactive) in assay [16]; 101% (inactive) in [17]; 95.3% (inactive) in assay [18]. For the same molecule, the growth in [19] was 105% (inactive); in assay [20] it was 99.9% (inactive).
As for `CCCC(=O)OCC(COC(=O)CCC)OC(=O)CCC`, the growth was 106% (inactive) in assay [1]; 102% (inactive) in assay [2]; 93.5% (inactive) in assay [3]; 97.6% (inactive) in assay [4]; 88.3% (inactive) in assay [5]; 85.4% (inactive) in assay [6]. In addition, the growth in assay [7] was 98.5% (inactive); in assay [8], 89.9% (inactive); in assay [9], 101% (inactive); in assay [10], 108% (inactive); in assay [11], 99.2% (inactive); in [12] it was 93.7% (inactive). In addition, the growth in assay [13] is 96.9% (inactive); in assay [14] it was 87.3% (inactive); in [15], 99.4% (inactive); in assay [16], 108% (inactive); in [17], 94.8% (inactive); in [18] it was 104% (inactive). Moreover, the growth in assay [19] was 95.4% (inactive); in assay [20] it was 102% (inactive).
For `CC(CN(C)C)CN1c2ccccc2Sc2ccccc21` (stereo not given), the growth in assay [1] was 84.8% (inactive) and 89.2% (inactive) and 84.7% (inactive); in assay [2], 56.1% (inactive) and 71.1% (inactive) and 67.4% (inactive); in assay [3] it was 64.2% (inactive) and 60.6% (inactive) and 43.4% (inactive); in [4], 94.6% (inactive) and 80.4% (inactive) and 91.2% (inactive); in assay [5], 73.4% (inactive) and 87.5% (inactive) and 76.9% (inactive); in [6] it was 63.7% (inactive) and -49.1% (active) and 52.7% (inactive). For the same molecule, the growth in [7] was 87.1% (inactive) and 74% (inactive) and 89.3% (inactive); in assay [8], 92.8% (inactive) and 65.9% (inactive); in assay [9] it was 80.6% (inactive) and 83.5% (inactive) and 73.2% (inactive); in [10], 87.6% (inactive) and 113% (inactive) and 68.2% (inactive); in assay [11], 91.3% (inactive) and 103% (inactive); in assay [12] it was 83% (inactive) and 104% (inactive) and 73.8% (inactive). Moreover, the growth in [13] was 65% (inactive) and 85.2% (inactive) and 80.5% (inactive); in [14] it was 51.7% (inactive) and 77.9% (inactive) and 71.7% (inactive); in [15] it was 82.6% (inactive) and 76.6% (inactive) and 81.6% (inactive); in [16], 76.1% (inactive) and 92.2% (inactive) and 85.9% (inactive); in assay [17], 62.3% (inactive) and 69.6% (inactive); in assay [18], 108% (inactive) and 95% (inactive) and 82.6% (inactive). Besides, the growth in assay [19] was 82.1% (inactive) and 85.3% (inactive) and 77.6% (inactive); in assay [20] it was 75.7% (inactive) and 100% (inactive) and 76.7% (inactive).
Turning to `Cn1c(N)c(N=O)c(=O)n(C)c1=O`, the growth in assay [1] is 105% (inactive) and 101% (inactive); in assay [2] it was 111% (inactive) and 90.2% (inactive); in assay [3], 86.9% (inactive) and 92.6% (inactive); in assay [4], 99.8% (inactive) and 102% (inactive); in assay [5] it was 92.9% (inactive) and 101% (inactive); in assay [6], 96.2% (inactive) and 96.9% (inactive). Moreover, the growth in [7] is 137% (inactive) and 99.6% (inactive); in assay [8], 103% (inactive) and 93.1% (inactive); in assay [9], 100% (inactive); in assay [10], 104% (inactive) and 100% (inactive); in [11] it was 108% (inactive) and 102% (inactive); in assay [12] it was 97.4% (inactive) and 95.9% (inactive). Also, the growth is 109% (inactive) and 93.8% (inactive) in [13]; 82% (inactive) and 92.5% (inactive) in assay [14]; 120% (inactive) and 92.8% (inactive) in assay [15]; 109% (inactive) in [16]; 102% (inactive) in assay [17]; 99% (inactive) and 78% (inactive) in assay [18]. Besides, the growth in [19] is 106% (inactive) and 116% (inactive); in [20] it was 93.9% (inactive) and 117% (inactive).
As for `O=C(O)COc1ccccc1F`, the growth is 113% (inactive) in assay [1]; 113% (inactive) in [2]; 94.4% (inactive) in assay [3]; 107% (inactive) in assay [4]; 109% (inactive) in assay [5]; 82.6% (inactive) in assay [6]. Moreover, the growth was 95% (inactive) in assay [7]; 101% (inactive) in [8]; 96.5% (inactive) in assay [9]; 112% (inactive) in assay [10]; 102% (inactive) in [11]; 111% (inactive) in assay [12]. Also, the growth in assay [13] was 98.3% (inactive); in assay [14], 103% (inactive); in assay [15], 109% (inactive); in assay [16] it was 108% (inactive); in [17], 93.2% (inactive); in assay [18], 102% (inactive). In addition, the growth in [19] was 92.3% (inactive); in assay [20], 95.3% (inactive).
For `N=C(N=C(N)N)N1CCOCC1`, the growth in [1] was 101% (inactive) and 94.5% (inactive); in assay [2] it was 104% (inactive) and 111% (inactive); in assay [3], 90.5% (inactive) and 89.8% (inactive); in [4] it was 110% (inactive) and 99.1% (inactive); in [5], 101% (inactive) and 103% (inactive); in assay [6], 93.7% (inactive) and 94.5% (inactive). Moreover, the growth was 96.1% (inactive) and 98% (inactive) in assay [7]; 105% (inactive) and 100% (inactive) in assay [8]; 102% (inactive) and 93.2% (inactive) in assay [9]; 99.5% (inactive) and 103% (inactive) in assay [10]; 111% (inactive) and 99.2% (inactive) in [11]; 103% (inactive) and 105% (inactive) in assay [12]. For the same molecule, the growth in assay [13] was 99.4% (inactive) and 96.7% (inactive); in assay [14], 83.8% (inactive) and 85% (inactive); in assay [15] it was 103% (inactive) and 97.9% (inactive); in assay [16] it was 103% (inactive); in assay [17], 94.8% (inactive) and 103% (inactive); in assay [18], 91.7% (inactive) and 102% (inactive). For the same molecule, the growth in assay [19] was 107% (inactive) and 93.8% (inactive); in [20], 105% (inactive) and 102% (inactive).
For `C(#CCN1CCOCC1)CCCN1CCOCC1`, the growth is 91% (inactive) and 99.6% (inactive) in assay [1]; 106% (inactive) and 105% (inactive) in assay [2]; 83.7% (inactive) and 104% (inactive) in assay [3]; 107% (inactive) and 108% (inactive) in assay [4]; 102% (inactive) and 98.7% (inactive) in assay [5]; 99.9% (inactive) and 93.2% (inactive) in assay [6]. Further, the growth was 101% (inactive) and 104% (inactive) in assay [7]; 96.3% (inactive) and 96.5% (inactive) in [8]; 102% (inactive) and 99.6% (inactive) in [9]; 107% (inactive) and 110% (inactive) in [10]; 108% (inactive) and 117% (inactive) in [11]; 104% (inactive) and 83.1% (inactive) in assay [12]. In addition, the growth was 102% (inactive) in assay [13]; 97.6% (inactive) and 89.6% (inactive) in assay [14]; 109% (inactive) and 86.2% (inactive) in assay [15]; 101% (inactive) and 98.3% (inactive) in assay [16]; 98.1% (inactive) and 94.7% (inactive) in [17]; 87.1% (inactive) and 104% (inactive) in assay [18]. Moreover, the growth in assay [19] was 107% (inactive); in [20], 109% (inactive) and 113% (inactive).
In the case of `OCCSc1ccc(Cl)cc1`, the growth in assay [1] was 104% (inactive) and 102% (inactive); in [2] it was 104% (inactive) and 88.1% (inactive); in assay [3], 96.7% (inactive) and 83% (inactive); in [4] it was 118% (inactive) and 94.6% (inactive); in assay [5], 102% (inactive) and 96.6% (inactive); in assay [6], 101% (inactive) and 81.5% (inactive). In addition, the growth in [7] was 108% (inactive) and 98.3% (inactive); in [8], 110% (inactive) and 98.1% (inactive); in assay [9], 98.4% (inactive) and 101% (inactive); in [10], 121% (inactive) and 93.3% (inactive); in assay [11] it was 109% (inactive) and 90.7% (inactive); in [12] it was 100% (inactive) and 89.4% (inactive). Further, the growth is 104% (inactive) and 93% (inactive) in assay [13]; 95.9% (inactive) and 85.7% (inactive) in [14]; 87.7% (inactive) in assay [15]; 99.6% (inactive) and 95.1% (inactive) in assay [16]; 107% (inactive) and 91.1% (inactive) in assay [17]; 107% (inactive) and 88.9% (inactive) in assay [18]. Also, the growth in [19] is 119% (inactive) and 96.7% (inactive); in [20] it was 118% (inactive) and 91.7% (inactive).
